We go through 8 compounds from PubChem BioAssay (NCI).

This is part of a sample that, as a whole, favours compounds with a hit. Of some 83,000 tested, about 20% had one in any assay.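 Method: cells in 96-well plates; compound added at one concentration; 48 h incubation; percent growth measured; values under 10 scored active.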 A number with no mark means an inactive call. Calls of active or inactive are those of the source.

Experiment in all cases: NCI-60 one-dose screen, 48 h (100 = growth as untreated, 0 = no growth, -100 = all killed)
Assay [1] relates to EKVX NSCLC. As to conditions: 10 µM unless noted.
Assay [2] has as its system SN12C renal. As to conditions: 10 µM unless noted.
The test system of assay [3] is UO-31 renal. To be noted: 10 µM unless noted.
The subject of assay [4] is TK-10 renal. As to conditions: 10 µM unless noted.
Assay [5] relates to ACHN renal. As to conditions: 10 µM unless noted.
Assay [6] concerns CAKI-1 renal. As to conditions: 10 µM unless noted.
For assay [7], the system named is A498 renal. As to conditions: 10 µM unless noted.
The subject of assay [8] is CCRF-CEM leukemia. To be noted: 10 µM unless noted.
The test system of assay [9] is MOLT-4 leukemia. As to conditions: 10 µM unless noted.
Assay [10] deals with SR leukemia. To be noted: 10 µM unless noted.
In assay [11] the test system is RPMI-8226 leukemia. As to conditions: 10 µM.
The subject of assay [12] is OVCAR-8 ovarian. To be noted: 10 µM unless noted.
For assay [13], the system named is OVCAR-5 ovarian. To be noted: 10 µM unless noted.
The subject of assay [14] is OVCAR-4 ovarian. To be noted: 10 µM unless noted.
The subject of assay [15] is SK-OV-3 ovarian. To be noted: 10 µM.
The test system of assay [16] is IGROV1 ovarian. As to conditions: 10 µM unless noted.
Assay [17] has as its system OVCAR-3 ovarian. As to conditions: 10 µM unless noted.
Assay [18] relates to HS 578T breast. As to conditions: 10 µM unless noted.
The subject of assay [19] is NCI/ADR-RES ovarian. As to conditions: 10 µM unless noted.
The subject of assay [20] is SK-MEL-2 melanoma. To be noted: 10 µM unless noted.

Take `O=C1c2ccccc2-c2cn(Cc3ccccc3)c3cccc(c23)C1c1cccnc1` (centres undefined): the growth is 80.5% in assay [1]; 59.5% in assay [2]; 54.9% in assay [3]; 55.7% in assay [4]; 51.2% in [5]; 51.4% in assay [6]. In addition, the growth is 43.3% in assay [7]; 19.3% in assay [8]; 34.8% in [9]; 8.31% (active) in assay [10]; 64.5% in assay [11]; 57.9% in assay [12]. Moreover, the growth was 75.9% in assay [13]; 64.3% in assay [14]; 37.6% in assay [15]; 54.5% in assay [16]; 2.21% (active) in [17]; 78.1% in [18]. Further, the growth in [19] was 26.5%.
As for `CN1CCn2c(c(Sc3ccc(C(=O)NO)cc3)c3ccccc32)C1=O`, the growth is -43.3% (active) in assay [20]; -3% (active) in assay [2]; 59% in assay [3]; 50.5% in assay [6]; 4.23% (active) in assay [7]; -6.26% (active) in assay [8]. Also, the growth in assay [9] was 1.98% (active); in assay [10] it was 0.516% (active); in assay [11] it was -19.9% (active); in [12] it was -46.5% (active); in assay [13], 24.3%; in assay [14] it was 14%. Besides, the growth in assay [15] was 57.4%; in assay [16] it was -44.1% (active); in [17] it was -32.5% (active); in assay [18] it was 49.3%; in assay [19], 64.1%.
In the case of `O=C1OCC2=C1C(c1ccc3c(c1)OCO3)CC(=O)N2c1cccc(Cl)c1` (centres undefined), the growth was 96.3% in assay [1]; 95.9% in [2]; 85.1% in assay [3]; 99.6% in assay [4]; 103% in assay [5]; 90.2% in [6]. In addition, the growth in [7] is 84.6%; in assay [8], 90.9%; in [9], 95.2%; in assay [10], 98.6%; in assay [11] it was 90.1%; in [12], 102%. Besides, the growth is 106% in assay [13]; 93.5% in assay [14]; 97.5% in assay [15]; 104% in [16]; 109% in [17]; 94.5% in assay [18]. Besides, the growth in assay [19] was 98.9%.
As for `NC(=O)c1cc(I)ccc1NC(=O)COc1ccc(Cl)cc1Cl`, the growth was 79.2% in [20]; 103% in [2]; 83.3% in assay [3]; 99% in assay [5]; 88.8% in assay [6]; 73.9% in assay [7]. For the same compound, the growth is 81.6% in [8]; 40.9% in assay [10]; 96.3% in assay [11]; 102% in [12]; 103% in assay [13]; 114% in assay [14]. In addition, the growth in assay [15] is 90.5%; in assay [16] it was 89.3%; in assay [17], 103%; in assay [18] it was 106%; in assay [19] it was 82.3%.
As for `O=C1c2ccccc2C(=O)c2c(Nc3ccc(CCO)cc3)ccc(O)c21`, the growth in [1] was 45%; in assay [2], 85.5%; in assay [3], 47.4%; in assay [4], 100%; in assay [5], 64.4%; in [6] it was -4.04% (active). For the same compound, the growth in assay [7] is 51.5%; in [8] it was 39.8%; in assay [9], 35.9%; in assay [10], -5.4% (active); in [11], 46.5%; in assay [12], 74.1%. Also, the growth in [13] was 105%; in [14], 72.5%; in assay [15], 73.5%; in [16], 45.4%; in assay [17], 122%; in assay [18], -21.7% (active). Besides, in assay [19], the growth was 82%.
In the case of `CN1CCc2c(Sc3ccc(C(=O)NO)cc3)c3ccccc3n2C1`, the growth in assay [20] was 39.6%; in [2], 59.4%; in assay [3], 62.8%; in assay [5], 64.6%; in [6], 78.8%; in assay [7] it was 28.6%. In addition, the growth in [8] is 3.13% (active); in [9], 6.7% (active); in [11], 7.63% (active); in assay [12], 7.62% (active); in assay [13] it was 27.1%; in [14] it was 28.3%. Besides, the growth in [15] was 62.4%; in assay [16] it was 75.6%; in [17], 42.8%; in assay [18] it was 60.2%; in [19] it was 75.2%.
With `NC(=O)c1cc(I)ccc1NC(=O)COc1ccccc1`, the growth in [20] was 34.5%; in assay [2], 37.4%; in assay [3] it was 52.7%; in assay [5], 43.8%; in assay [6], 55.1%; in assay [8], 4.81% (active). In addition, the growth in assay [10] is 20.2%; in assay [11], 9.76% (active); in [12], 15.9%; in [13], 39.1%; in assay [14], 78.9%; in assay [15], -2.65% (active). The growth is 44.2% in assay [16], 12% in assay [17], 36.6% in assay [18] and 4.28% (active) in [19].
On to `c1ccc(-c2n(Cc3ccc4ccccc4n3)c3ccccc3[n+]2Cc2ccc3ccccc3n2)cc1`, for which the growth is -20.7% (active) in assay [20]; 2.63% (active) in assay [2]; 27.8% in assay [3]; 34.2% in assay [5]; -17.6% (active) in assay [6]; -16.4% (active) in [7]. In addition, the growth in assay [8] was 12.5%; in assay [10], -19.1% (active); in [12] it was 7.66% (active); in [13], 12.8%; in assay [14], 7.64% (active); in assay [16], -34.3% (active). The growth was 0.883% (active) in assay [17], 2.04% (active) in assay [18] and 73.4% in assay [19].
